About 83,000 compounds went through this panel and 20% of them were active in at least one assay; those are over-represented in the sample as a whole.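 96-well plates, one dose, 48 hours. Percent growth reported; active if below 10.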 Values without a mark were called inactive. Active and inactive are the calls of the source.
What was measured:
Experiment in all cases: NCI-60 one-dose screen, 48 h (100 = growth as untreated, 0 = no growth, -100 = all killed)
T-47D breast = conditions: 10 µM
BT-549 breast = conditions: 10 µM unless noted
MDA-MB-435 melanoma = conditions: 10 µM unless noted
SW-620 colon = conditions: 10 µM unless noted
MCF7 breast = conditions: 10 µM unless noted
HCT-116 colon = conditions: 10 µM unless noted
HCC-2998 colon = conditions: 10 µM unless noted
KM12 colon = conditions: 10 µM unless noted

SMILES | growth (T-47D breast) | growth (BT-549 breast) | growth (MDA-MB-435 melanoma) | growth (SW-620 colon) | growth (MCF7 breast) | growth (HCT-116 colon) | growth (HCC-2998 colon) | growth (KM12 colon)
N#Cc1c(O)c2c(c(O)c1C#N)C(=O)c1ccccc1C2=O | 23.2% | 69.1% | -91.2% (active) | 8.21% (active) | 46.2% | 1.88% (active) | 34.5% | 73.4%
COc1cc(/C=C/c2cc(/C=C/c3ccc(O)c(OC)c3)n(-c3ccccc3)n2)ccc1O | -23.9% (active) | -47.2% (active) | -67.3% (active) | -22.7% (active) | -5.71% (active) | -5.83% (active) | 5.82% (active) | -28% (active)
CCOC(=O)C1=C(C)N2C(=NC3=C(CCCC/C3=C\c3ccccc3)C2c2ccccc2)S1 (stereo unspecified) | 78.7% | 99.1% | 93.7% | 101% | 87.8% | 96.3% | 94.9% | 97.3%
Clc1ccc(Nc2ccnc(N3CCN(c4ccnc5cc(Cl)ccc45)CC3)n2)cc1 | 15.2% | 52.2% | 13.3% | 48.5% | 17.5% | 13.5% | 64.7% | 36.8%
O=C1NC(=O)C(CSc2ccccc2)(c2ccccc2)N1 (stereo unspecified) | 93.4% | 100% | 112% | 106% | 101% | 102% | 96.4% | 113%
O=C1CC2c3cc(-c4cc5ccccc5o4)ccc3CCN2C(=O)N1c1ccccc1 (stereo unspecified) | 57.4% | 92.2% | 89.3% | 111% | 88.6% | 75.3% | 110% | 101%
COC(=O)c1c2c(c(C)[n+]([O-])c1C)C(=O)C=C(NCc1cccc(OC)c1)C2=O | -43.9% (active) | -95% (active) | -94.7% (active) | -41.2% (active) | -65.4% (active) | -60.1% (active) | -64.7% (active) | -21.1% (active)
CN1CCc2c(Sc3ccc(C(=O)NO)cc3)c3ccccc3n2C1 | 39.7% | 76.9% | 23.7% | 19.6% | 32.5% | 3.85% (active) | 66.5% | 53.9%
COc1cc(/C=C/C(=O)C2=C(/C=C/c3ccc(O)c(OC)c3)NC(=O)NC2c2ccc(O)c(OC)c2)ccc1O (stereo unspecified) | 86.7% | 93.4% | 93.4% | 94.2% | 82.1% | 73.3% | 119% | 101%
Cc1ccc(C2SCC(=O)N2NC(=O)c2[nH]c3ccc(F)cc3c2-c2ccccc2)cc1 (stereo unspecified) | 91.3% | 93.2% | 96.3% | 102% | 93.1% | 80.1% | 70.2% | 96.1%
C=CC(=O)N1CC2(CC(n3nc(-c4ccc(Oc5ccccc5)cc4)c4c(N)ncnc43)C2)C1 | 36.4% | 29.9% | 30.4% | 78.8% | 26.5% | 45.4% | 64.9% | 48.9%
Clc1ccc(C2=Nc3cccc4cccc(c34)N2)cc1Cl | 42.2% | 74.2% | 114% | 99% | 50.2% | 93% | 104% | 99.9%
Nc1c(Br)cc(Br)cc1-c1n[nH]c(=O)[nH]c1=O | 103% | 101% | 99.2% | 96.9% | 99.8% | 107% | 111% | 99.8%
COC(=O)[C@@H]1CCCN1C(=O)[C@@H]1CCCN1C(=O)[C@@H](Cc1c[nH]c2ccccc12)NC(=S)Nc1cc(C(F)(F)F)cc(C(F)(F)F)c1 | 32.8% | 82.4% | 5.44% (active) | 50.3% | 25.9% | 34% | 35.4% | 66.2%
COc1ccc(OC)c(C2C(C#N)=C(N)Oc3cc(O)ccc32)c1 (stereo unspecified) | 86.7% | 94.1% | 83.4% | 101% | 99.3% | 96.3% | 109% | 94%
CC(C)(C)[Si](C)(C)OC1[C@@H](CNC(=O)NC(=O)CCl)O[C@@H](n2cnc3c(N)ncnc32)[C@H]1O[Si](C)(C)C(C)(C)C (stereo partly specified) | 13.5% | -70.6% (active) | -90% (active) | -82% (active) | -75.5% (active) | -87.7% (active) | -69.5% (active) | -82.4% (active)

SMILES | growth (T-47D breast) | growth (BT-549 breast) | growth (MDA-MB-435 melanoma) | growth (SW-620 colon) | growth (MCF7 breast) | growth (HCT-116 colon) | growth (HCC-2998 colon) | growth (KM12 colon)
CCN(c1ccc(C(=O)N2CCN(c3ccccc3)CC2)cc1)S(C)(=O)=O | 93.2% | 108% | 106% | 108% | 95.9% | 101% | 102% | 101%
Cc1nc2cc(Nc3nc(N4CCOCC4)nc(N4CCN(C)CC4)n3)ccc2n1Cc1ccccc1 | 99.6% | 103% | 100% | 104% | 98.8% | 98.2% | 113% | 115%
CC(C)(C)[Si](C)(C)OC1[C@@H](COC(=O)NC(=O)CCl)O[C@@H](n2cnc3c(N)ncnc32)[C@H]1O[Si](C)(C)C(C)(C)C (stereo partly specified) | 76.3% | -17.9% (active) | -28.2% (active) | -21.8% (active) | 10.6% | 11.2% | 56% | 19.9%
CN1CCc2cccc3c2C1Cc1ccc(O)c(O)c1-3 (stereo unspecified) | 89.3% | 81.6% | 98.6% | 34.8% | 81.6% | 77% | 86.5% | 96.4%
O=C1/C(=C/c2ccc(Cl)cc2)N=C(c2ccccc2)N1CCc1cccs1 | 97.7% | 59.8% | 53.2% | 51.3% | 15.7% | 28.5% | 25.4% | 99.2%
N#Cc1ccc(C(F)(F)F)nc1N1CCC(C(=O)Nc2ccc(Cl)cc2)CC1 | 64.7% | 70.8% | 67.5% | 75.4% | 60% | 41.3% | 68.7% | 91%
O=C(CCc1nnc2sc(-c3ccccc3)nn12)c1nc2ccccc2[nH]1 | 80.3% | 98.4% | 94.8% | 123% | 87% | 72.2% | 104% | 100%
Cc1ccc(-c2nnc(COc3ccc(-c4nnc(N)s4)cc3)o2)cc1 | 101% | 92.9% | 72.4% | 94.8% | 68.3% | 63.4% | 107% | 92.6%
COc1cccc(Nc2nc(NCCO)c3ccccc3n2)c1 | 75.2% | 72.9% | 72.3% | 64.5% | 76.8% | 72.1% | 87.5% | 51.2%
COc1ccc(-c2nc3sc(C)cn3c2/C=C/C(=O)c2cc(OC)c(OC)c(OC)c2)cc1 | 50.3% | 59.9% | 20.9% | 64.3% | 46.7% | 42.1% | 69.3% | 29.3%
CCN1C(=O)C2(Nc3ccccc3S2)c2cc(C)ccc21 (stereo unspecified) | 93.5% | 110% | 102% | 96.5% | 101% | 96.7% | 105% | 107%
Clc1ccc2c(N3CCN(c4ccnc(NC5CCCCC5)n4)CC3)ccnc2c1 | 26.1% | 71.1% | 42.7% | 33.7% | 26.5% | 4.29% (active) | 29.2% | 35.5%
Nc1ccccc1-c1n[nH]c(=O)[nH]c1=O | 114% | 111% | 100% | 101% | 102% | 93.3% | 101% | 107%
O=C1c2[nH]cc(CN[C@@H]3CCCN3)c2C(=O)c2c1c(O)c1ccccc1c2O | -72.4% (active) | 41.1% | -98.3% (active) | -98.1% (active) | -96.5% (active) | -82.8% (active) | -85.8% (active) | -89.8% (active)
COc1cc(C(F)(F)F)ccc1-c1cc(-c2ccc(F)cc2)n[nH]1 | 62.7% | 106% | 96% | 98.3% | 50.4% | 82.2% | 108% | 88.1%
O=c1onc(-c2ccccc2)c2ccccc12 | 97.8% | 118% | 105% | 103% | 102% | 113% | 98.9% | 110%

Source: PubChem BioAssay (NCI)
